# Measurements from paper PMC7862700, “An all-to-all approach to the identification of sequence-specific readers for epigenetic DNA modifications on cytosine”.
# Key:
# Assay in all cases: DAPPL (digital affinity profiling via proximity ligation, sequencing); 10 mM Tris-HCl pH 7.5, 50 mM NaCl, 1 mM DTT, 4% glycerol, room temperature, 30 min; GST-TFs on glutathione beads, 16-mer random dsDNA library, 0.1% formaldehyde crosslink after washing; high values mean tight binding
# FEV = molecular target: T1, FEV (Homo sapiens, UniProt Q99581 1-238); details: protein: recombinant; tags: N-terminal GST; dsDNA, one strand shown
# T1 sequence: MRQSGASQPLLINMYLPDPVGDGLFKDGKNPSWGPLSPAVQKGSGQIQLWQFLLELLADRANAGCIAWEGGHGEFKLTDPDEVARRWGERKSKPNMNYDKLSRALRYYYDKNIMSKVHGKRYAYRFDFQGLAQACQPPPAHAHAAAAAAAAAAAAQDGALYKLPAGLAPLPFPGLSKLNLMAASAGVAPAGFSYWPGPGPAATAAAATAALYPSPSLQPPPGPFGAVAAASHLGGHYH
# Summary of the method: (§1)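 Yeast served to express human transcription factors as GST fusions, which were then captured on glutathione beads and labelled with DNA barcodes. Pooled with a tag-only sample, they were incubated with 200 nmole of a 16-mer random double-stranded DNA library for 30 min at room temperature in Tris/NaCl/DTT/glycerol buffer, washed, crosslinked with 0.1% formaldehyde, ligated by proximity, amplified by PCR and sequenced. Dividing each hexamer's read frequency for a factor by its frequency for the tag-only sample gives the binding signal.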
# ETV5 = ETV5 (Homo sapiens, UniProt P41161 1-510); details: protein: recombinant; tags: N-terminal GST; dsDNA, one strand shown
# ETV5, sequence (P41161 whole entry): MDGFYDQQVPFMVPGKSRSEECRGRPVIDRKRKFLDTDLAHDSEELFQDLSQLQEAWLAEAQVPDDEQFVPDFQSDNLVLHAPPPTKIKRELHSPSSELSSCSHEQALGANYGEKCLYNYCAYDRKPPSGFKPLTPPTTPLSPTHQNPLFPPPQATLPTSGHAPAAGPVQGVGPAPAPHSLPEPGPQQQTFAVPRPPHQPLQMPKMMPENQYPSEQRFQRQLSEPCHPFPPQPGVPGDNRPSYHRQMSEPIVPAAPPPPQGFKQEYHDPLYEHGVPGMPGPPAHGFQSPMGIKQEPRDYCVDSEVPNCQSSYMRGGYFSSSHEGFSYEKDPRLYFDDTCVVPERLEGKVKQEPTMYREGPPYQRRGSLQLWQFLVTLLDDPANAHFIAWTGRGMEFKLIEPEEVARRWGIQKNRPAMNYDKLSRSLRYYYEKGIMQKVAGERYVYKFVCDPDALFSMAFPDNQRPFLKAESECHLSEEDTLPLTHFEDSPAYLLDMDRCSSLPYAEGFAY
# Summary of the method: as §1
# HSF1 = HSF1 (Homo sapiens, UniProt Q00613 1-529); details: protein: recombinant; tags: N-terminal GST; chain copies: 3; dsDNA, one strand shown
# HSF1, sequence (Q00613 whole entry): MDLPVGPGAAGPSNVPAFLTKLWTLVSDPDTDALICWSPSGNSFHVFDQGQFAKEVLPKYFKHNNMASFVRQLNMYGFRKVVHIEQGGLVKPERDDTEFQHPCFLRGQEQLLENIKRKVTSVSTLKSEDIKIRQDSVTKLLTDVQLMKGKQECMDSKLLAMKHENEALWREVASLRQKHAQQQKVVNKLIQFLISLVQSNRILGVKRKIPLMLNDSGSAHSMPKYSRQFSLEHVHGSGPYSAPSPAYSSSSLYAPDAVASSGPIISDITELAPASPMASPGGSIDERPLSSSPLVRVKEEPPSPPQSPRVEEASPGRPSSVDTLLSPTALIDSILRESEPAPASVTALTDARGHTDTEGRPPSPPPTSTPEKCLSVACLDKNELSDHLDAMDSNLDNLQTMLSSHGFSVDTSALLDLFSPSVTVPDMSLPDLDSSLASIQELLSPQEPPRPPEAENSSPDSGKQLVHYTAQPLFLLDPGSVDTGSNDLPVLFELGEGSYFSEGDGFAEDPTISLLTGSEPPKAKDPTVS
# Summary of the method: as §1
# SPIC = molecular target: T2, SPIC (Homo sapiens, UniProt Q8N5J4 1-248); details: protein: recombinant; tags: N-terminal GST; dsDNA, one strand shown
# T2 sequence: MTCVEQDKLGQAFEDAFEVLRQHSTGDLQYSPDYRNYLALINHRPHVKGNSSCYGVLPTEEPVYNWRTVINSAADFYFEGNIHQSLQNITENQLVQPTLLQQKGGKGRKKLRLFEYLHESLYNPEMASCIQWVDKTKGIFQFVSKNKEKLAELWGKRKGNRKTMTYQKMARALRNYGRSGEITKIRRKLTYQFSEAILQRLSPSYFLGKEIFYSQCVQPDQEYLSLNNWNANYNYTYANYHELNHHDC
# Summary of the method: as §1
# ELF4 = ELF4 (Homo sapiens, UniProt Q99607 1-663); details: protein: recombinant; tags: N-terminal GST; dsDNA, one strand shown
# ELF4, sequence (Q99607 whole entry): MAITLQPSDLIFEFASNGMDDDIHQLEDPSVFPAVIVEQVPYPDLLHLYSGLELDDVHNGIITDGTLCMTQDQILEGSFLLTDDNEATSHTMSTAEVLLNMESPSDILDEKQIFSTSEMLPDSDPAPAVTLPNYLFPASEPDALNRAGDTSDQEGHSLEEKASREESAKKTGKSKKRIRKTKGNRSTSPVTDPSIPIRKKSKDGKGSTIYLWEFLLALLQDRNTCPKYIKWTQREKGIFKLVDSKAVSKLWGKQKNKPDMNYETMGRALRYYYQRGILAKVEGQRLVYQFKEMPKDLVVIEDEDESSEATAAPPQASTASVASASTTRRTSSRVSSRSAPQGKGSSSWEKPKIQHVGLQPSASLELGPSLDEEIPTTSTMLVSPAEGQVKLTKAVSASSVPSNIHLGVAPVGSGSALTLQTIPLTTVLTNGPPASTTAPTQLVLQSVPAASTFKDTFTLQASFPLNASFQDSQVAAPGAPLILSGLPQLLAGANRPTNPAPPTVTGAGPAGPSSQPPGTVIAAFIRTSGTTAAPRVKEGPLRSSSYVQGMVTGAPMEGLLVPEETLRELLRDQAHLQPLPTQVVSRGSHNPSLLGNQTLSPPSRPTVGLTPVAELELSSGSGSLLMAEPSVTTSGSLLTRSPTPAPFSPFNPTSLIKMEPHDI
# Summary of the method: as §1
# ELK4 = molecular target: T3, ELK4 (Homo sapiens, UniProt P28324-2 1-405); details: protein: recombinant; tags: N-terminal GST; dsDNA, one strand shown
# T3 sequence: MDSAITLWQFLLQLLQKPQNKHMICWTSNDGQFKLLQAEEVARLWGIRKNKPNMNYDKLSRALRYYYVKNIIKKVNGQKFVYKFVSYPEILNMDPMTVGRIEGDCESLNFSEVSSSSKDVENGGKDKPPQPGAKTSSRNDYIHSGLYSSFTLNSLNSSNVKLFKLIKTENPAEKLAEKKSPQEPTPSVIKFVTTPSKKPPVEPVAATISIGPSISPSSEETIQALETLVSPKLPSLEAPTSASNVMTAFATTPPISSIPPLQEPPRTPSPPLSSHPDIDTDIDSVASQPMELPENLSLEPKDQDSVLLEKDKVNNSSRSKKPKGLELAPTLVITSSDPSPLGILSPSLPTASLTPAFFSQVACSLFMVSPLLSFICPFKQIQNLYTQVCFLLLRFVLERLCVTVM
# Summary of the method: as §1
# ETV2 = molecular target: T4, ETV2 (Homo sapiens, UniProt O00321 1-342); details: protein: recombinant; tags: N-terminal GST; dsDNA, one strand shown
# T4 sequence: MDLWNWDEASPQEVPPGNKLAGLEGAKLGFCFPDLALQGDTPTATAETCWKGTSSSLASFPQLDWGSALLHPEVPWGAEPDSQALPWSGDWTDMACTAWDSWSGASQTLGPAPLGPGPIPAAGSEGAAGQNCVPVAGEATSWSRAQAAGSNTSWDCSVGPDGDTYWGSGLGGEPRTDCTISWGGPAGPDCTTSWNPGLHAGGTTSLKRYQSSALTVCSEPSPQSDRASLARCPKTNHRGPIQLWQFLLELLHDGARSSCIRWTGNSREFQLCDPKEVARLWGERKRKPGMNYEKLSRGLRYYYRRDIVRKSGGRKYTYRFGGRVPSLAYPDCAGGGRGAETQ
# Summary of the method: as §1
# ELF3 = molecular target: T5, ELF3 (Homo sapiens, UniProt P78545 1-371); details: protein: recombinant; tags: N-terminal GST; dsDNA, one strand shown
# T5 sequence: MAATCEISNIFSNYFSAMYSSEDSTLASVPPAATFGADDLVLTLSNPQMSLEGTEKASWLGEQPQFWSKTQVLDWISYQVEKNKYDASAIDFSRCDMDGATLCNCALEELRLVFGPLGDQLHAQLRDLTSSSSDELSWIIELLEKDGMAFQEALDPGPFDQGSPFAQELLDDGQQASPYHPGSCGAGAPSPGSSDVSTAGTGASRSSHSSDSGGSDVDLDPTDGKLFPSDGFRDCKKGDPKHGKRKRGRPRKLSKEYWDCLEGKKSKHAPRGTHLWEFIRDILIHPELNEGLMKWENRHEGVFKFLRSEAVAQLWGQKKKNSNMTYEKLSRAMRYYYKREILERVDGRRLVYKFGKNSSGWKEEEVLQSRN
# Summary of the method: as §1
# CRX = CRX (Homo sapiens, UniProt O43186 1-299); details: protein: recombinant; tags: N-terminal GST; dsDNA, one strand shown
# CRX, sequence (O43186 whole entry): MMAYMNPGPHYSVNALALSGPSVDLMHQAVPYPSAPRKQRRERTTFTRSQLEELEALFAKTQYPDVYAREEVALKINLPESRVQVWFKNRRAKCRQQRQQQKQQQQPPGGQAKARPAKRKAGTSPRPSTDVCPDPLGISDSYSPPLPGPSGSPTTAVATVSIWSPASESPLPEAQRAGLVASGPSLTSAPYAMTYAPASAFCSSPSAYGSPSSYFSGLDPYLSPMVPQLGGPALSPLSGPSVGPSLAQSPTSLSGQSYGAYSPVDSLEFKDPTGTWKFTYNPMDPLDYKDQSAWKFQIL
# Summary of the method: as §1
# ETV1 = ETV1 (Homo sapiens, UniProt P50549 1-477); details: protein: recombinant; tags: N-terminal GST; dsDNA, one strand shown
# ETV1, sequence (P50549 whole entry): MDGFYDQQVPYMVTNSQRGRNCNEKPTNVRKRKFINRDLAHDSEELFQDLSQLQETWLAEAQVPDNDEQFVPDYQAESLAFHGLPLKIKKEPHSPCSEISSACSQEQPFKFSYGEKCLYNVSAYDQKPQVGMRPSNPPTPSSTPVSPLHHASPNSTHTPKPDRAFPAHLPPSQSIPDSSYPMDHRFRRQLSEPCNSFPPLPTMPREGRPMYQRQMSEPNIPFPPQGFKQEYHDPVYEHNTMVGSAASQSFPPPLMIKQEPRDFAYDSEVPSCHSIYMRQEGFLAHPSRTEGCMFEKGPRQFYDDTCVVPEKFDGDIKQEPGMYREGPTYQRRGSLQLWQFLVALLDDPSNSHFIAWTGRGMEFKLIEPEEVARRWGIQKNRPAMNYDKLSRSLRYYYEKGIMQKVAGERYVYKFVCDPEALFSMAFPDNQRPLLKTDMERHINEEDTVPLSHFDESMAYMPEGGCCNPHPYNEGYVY
# Summary of the method: as §1
# ERF = molecular target: T6, ERF (Homo sapiens, UniProt P50548 1-548); details: protein: recombinant; tags: N-terminal GST; dsDNA, one strand shown
# T6 sequence: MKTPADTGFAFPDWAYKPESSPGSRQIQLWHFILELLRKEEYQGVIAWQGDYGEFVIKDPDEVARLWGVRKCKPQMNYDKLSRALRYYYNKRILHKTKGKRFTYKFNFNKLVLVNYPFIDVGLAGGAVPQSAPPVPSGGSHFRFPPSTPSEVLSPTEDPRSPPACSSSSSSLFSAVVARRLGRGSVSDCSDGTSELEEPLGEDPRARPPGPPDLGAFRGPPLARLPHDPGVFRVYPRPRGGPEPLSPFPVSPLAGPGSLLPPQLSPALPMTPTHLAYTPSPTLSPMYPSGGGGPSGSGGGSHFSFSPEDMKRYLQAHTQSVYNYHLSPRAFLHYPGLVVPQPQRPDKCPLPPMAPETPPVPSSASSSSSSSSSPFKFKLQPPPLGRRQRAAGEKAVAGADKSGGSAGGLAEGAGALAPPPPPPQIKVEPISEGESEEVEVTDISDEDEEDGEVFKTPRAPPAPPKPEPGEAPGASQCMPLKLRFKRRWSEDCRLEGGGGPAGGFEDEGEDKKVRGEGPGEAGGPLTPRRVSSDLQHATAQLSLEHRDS
# Summary of the method: as §1
# ETV3L = molecular target: T7, ETV3L (Homo sapiens, UniProt Q6ZN32 1-361); details: protein: recombinant; tags: N-terminal GST; dsDNA, one strand shown
# T7 sequence: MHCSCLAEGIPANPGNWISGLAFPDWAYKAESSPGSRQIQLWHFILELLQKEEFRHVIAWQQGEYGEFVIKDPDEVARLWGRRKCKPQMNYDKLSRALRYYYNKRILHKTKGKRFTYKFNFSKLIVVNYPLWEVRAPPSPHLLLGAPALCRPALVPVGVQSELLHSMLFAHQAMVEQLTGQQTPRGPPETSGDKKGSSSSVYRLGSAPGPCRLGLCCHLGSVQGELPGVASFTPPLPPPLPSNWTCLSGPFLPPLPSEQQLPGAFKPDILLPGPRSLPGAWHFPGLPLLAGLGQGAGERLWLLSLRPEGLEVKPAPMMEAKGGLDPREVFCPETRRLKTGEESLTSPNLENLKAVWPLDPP
# Summary of the method: as §1
# ETS2 = molecular target: T8, ETS2 (Homo sapiens, UniProt P15036 1-469); details: protein: recombinant; tags: N-terminal GST; dsDNA, one strand shown
# T8 sequence: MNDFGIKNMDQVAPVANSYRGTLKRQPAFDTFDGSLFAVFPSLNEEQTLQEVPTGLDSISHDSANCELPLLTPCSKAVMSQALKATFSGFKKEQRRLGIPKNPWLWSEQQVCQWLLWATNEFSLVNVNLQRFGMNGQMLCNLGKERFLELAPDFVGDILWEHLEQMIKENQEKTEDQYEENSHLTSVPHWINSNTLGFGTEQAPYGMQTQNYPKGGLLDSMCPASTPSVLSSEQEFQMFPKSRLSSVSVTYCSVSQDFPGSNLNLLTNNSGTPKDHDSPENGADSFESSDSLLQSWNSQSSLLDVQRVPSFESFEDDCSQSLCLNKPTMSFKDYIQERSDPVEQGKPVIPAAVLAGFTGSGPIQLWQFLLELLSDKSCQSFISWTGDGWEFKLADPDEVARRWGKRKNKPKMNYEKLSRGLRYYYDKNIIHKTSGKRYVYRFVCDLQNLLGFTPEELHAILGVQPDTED
# Summary of the method: as §1
# SPDEF = molecular target: T9, SPDEF (Homo sapiens, UniProt O95238 1-335); details: protein: recombinant; tags: N-terminal GST; dsDNA, one strand shown
# T9 sequence: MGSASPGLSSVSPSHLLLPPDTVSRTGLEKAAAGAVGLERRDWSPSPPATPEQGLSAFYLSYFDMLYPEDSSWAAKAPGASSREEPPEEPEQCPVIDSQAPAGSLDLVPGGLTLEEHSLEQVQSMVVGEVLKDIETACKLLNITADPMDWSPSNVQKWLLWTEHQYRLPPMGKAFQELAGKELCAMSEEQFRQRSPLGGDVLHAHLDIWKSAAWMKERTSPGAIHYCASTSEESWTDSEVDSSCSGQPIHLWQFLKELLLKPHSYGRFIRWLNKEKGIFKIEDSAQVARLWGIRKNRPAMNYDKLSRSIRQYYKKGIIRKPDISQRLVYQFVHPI
# Summary of the method: as §1
# ETV7 = molecular target: T10, ETV7 (Homo sapiens, UniProt Q9Y603 1-341); details: protein: recombinant; tags: N-terminal GST; dsDNA, one strand shown
# T10 sequence: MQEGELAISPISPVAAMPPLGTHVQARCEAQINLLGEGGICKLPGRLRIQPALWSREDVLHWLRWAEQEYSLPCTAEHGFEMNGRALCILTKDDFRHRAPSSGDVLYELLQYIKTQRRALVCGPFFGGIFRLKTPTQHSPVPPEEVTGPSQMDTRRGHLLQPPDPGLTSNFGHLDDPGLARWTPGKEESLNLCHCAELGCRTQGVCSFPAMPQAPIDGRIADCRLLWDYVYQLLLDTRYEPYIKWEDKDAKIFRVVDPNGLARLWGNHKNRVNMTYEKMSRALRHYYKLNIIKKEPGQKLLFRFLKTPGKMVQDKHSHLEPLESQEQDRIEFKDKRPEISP
# Summary of the method: as §1
# ELF5 = molecular target: T11, ELF5 (Homo sapiens, UniProt Q9UKW6-2 1-255); details: protein: recombinant; tags: N-terminal GST; dsDNA, one strand shown
# T11 sequence: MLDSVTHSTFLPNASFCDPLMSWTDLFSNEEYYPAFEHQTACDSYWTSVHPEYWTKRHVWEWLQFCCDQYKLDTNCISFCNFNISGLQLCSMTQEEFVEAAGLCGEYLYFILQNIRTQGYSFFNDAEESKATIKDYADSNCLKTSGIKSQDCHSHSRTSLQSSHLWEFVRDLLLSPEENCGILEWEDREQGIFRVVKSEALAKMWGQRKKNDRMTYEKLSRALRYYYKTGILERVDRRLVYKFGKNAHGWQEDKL
# Summary of the method: as §1
# ETV3 = molecular target: T12, ETV3 (Homo sapiens, UniProt P41162-2 1-143); details: protein: recombinant; tags: N-terminal GST; dsDNA, one strand shown
# T12 sequence: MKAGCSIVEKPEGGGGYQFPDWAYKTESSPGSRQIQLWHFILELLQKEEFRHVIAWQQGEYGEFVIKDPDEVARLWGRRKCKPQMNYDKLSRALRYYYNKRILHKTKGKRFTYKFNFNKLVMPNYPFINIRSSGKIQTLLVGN
# Summary of the method: as §1
# ETV6 = ETV6 (Homo sapiens, UniProt P41212 1-452); details: protein: recombinant; tags: N-terminal GST; dsDNA, one strand shown
# ETV6, sequence (P41212 whole entry): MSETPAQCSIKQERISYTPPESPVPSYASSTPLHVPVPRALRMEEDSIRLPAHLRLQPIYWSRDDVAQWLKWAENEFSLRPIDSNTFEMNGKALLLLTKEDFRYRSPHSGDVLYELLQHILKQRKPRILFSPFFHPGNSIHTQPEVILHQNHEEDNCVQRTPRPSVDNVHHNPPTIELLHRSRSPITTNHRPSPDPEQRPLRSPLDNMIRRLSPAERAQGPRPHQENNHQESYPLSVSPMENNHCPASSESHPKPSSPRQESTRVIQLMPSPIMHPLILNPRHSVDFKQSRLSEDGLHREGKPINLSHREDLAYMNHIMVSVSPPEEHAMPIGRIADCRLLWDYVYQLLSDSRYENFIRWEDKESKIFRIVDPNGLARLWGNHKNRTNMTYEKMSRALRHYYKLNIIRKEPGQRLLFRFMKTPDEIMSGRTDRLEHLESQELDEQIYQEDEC
# Summary of the method: as §1
sequence,measurement,setting,value
AAAATT,binding signal,FEV,"1.29 fold enrichment (6-mer frequency, TF over GST control)"
same,binding signal,ETV5,"1.4 fold enrichment (6-mer frequency, TF over GST control)"
same,binding signal,HSF1,"1.73 fold enrichment (6-mer frequency, TF over GST control)"
same,binding signal,SPIC,"1.2 fold enrichment (6-mer frequency, TF over GST control)"
same,binding signal,ELF4,"1.41 fold enrichment (6-mer frequency, TF over GST control)"
same,binding signal,ELK4,"1.34 fold enrichment (6-mer frequency, TF over GST control)"
same,binding signal,ETV2,"1.54 fold enrichment (6-mer frequency, TF over GST control)"
same,binding signal,ELF3,"1.43 fold enrichment (6-mer frequency, TF over GST control)"
same,binding signal,CRX,"1.46 fold enrichment (6-mer frequency, TF over GST control)"
same,binding signal,ETV1,"1.36 fold enrichment (6-mer frequency, TF over GST control)"
same,binding signal,ERF,"1.48 fold enrichment (6-mer frequency, TF over GST control)"
same,binding signal,ETV3L,"1.49 fold enrichment (6-mer frequency, TF over GST control)"
same,binding signal,ETS2,"1.4 fold enrichment (6-mer frequency, TF over GST control)"
same,binding signal,SPDEF,"1.26 fold enrichment (6-mer frequency, TF over GST control)"
same,binding signal,ETV7,"1.5 fold enrichment (6-mer frequency, TF over GST control)"
same,binding signal,ELF5,"1.29 fold enrichment (6-mer frequency, TF over GST control)"
same,binding signal,ETV3,"1.31 fold enrichment (6-mer frequency, TF over GST control)"
same,binding signal,ETV6,"1.33 fold enrichment (6-mer frequency, TF over GST control)"
